Several values for one entry are separate records, joined by “and”; a condition that tells them apart may be missing. Equal entries are not always repeated. Results filed as inconclusive are left out. A call without a number means that no potency is given here. Activity calls are given as the source filed them. Calls follow the shape of the full dose curve. Starred links: 1 amine or outer side, 2 acyl side, 3 side chain; linkers in the order of their positions; H or OH if unused. Positions of bridges follow the written chain, without caps; N, C: chain ends. Non-standard residues stand in square brackets, D forms with d. Residues, ends and D or L forms follow the SMILES beside them. ξ: configuration not given here. *: point of attachment. ΔAla(3-NHCONH2) = NC(=O)NC=C(N)C(=O)O; X1 = NC1=NCCC(C(N[*:1])C(=O)[*:2])N1; ξβ3hOrn = NCCCC(N)CC(=O)*; Dap = NC[CH](N)C(=O)O
Key:
[1] = Cytotoxicity counterscreen for inhibitors of SARS-CoV-2 cell entry (AID 1645845); settings: cell viability (SARS-CoV-2 entry assay cells); series mostly up to 57.1 µM; also: nearly all actives have a fitted effect of over 50% in size
Summary of the method: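 Expi293F/hACE2 cells seeded overnight; cpd pin-transferred in DMSO, 1 h preincubation, + media, 48 h 37 C 5% CO2; ATPLite 1step luminescence; normalized to cells and no cells.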

[2] = Primary qHTS to identify inhibitors of SARS-CoV-2 cell entry (AID 1645846); settings: SARS-CoV-2 pseudovirus cell entry assay, luminescence; activity change, negative = inhibition: at 57.1 µM (top of the series) unless noted; series mostly up to 57.1 µM; also: nearly all actives have a fitted effect of over 45% in size; also: potency is read from the fitted curve at half-maximal effect
Summary of the method: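 HEK293-ACE2 (Expi293F, stable hACE2), 1500 cells/well, o/n 37C; cpd 23 nL pin, 1 h; MLV-PP w/ SARS-CoV-2-S (Wuhan-Hu-1, Δ19 C-term); 48 h 37C; Bright-Glo luminescence; normalized vs S-PP and bald PP.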

Row | SMILES | Potency [1] | Potency [2] | activity change, negative = inhibition [2] | outcome [1]
1 | O=C(O)CCNC(=O)c1ccc(N=Nc2ccc(O)c(C(=O)O)c2)cc1 | inactive | inactive |  | 
2 | CCCC(=O)Nc1ccc(OCC(O)CNC(C)C)c(C(C)=O)c1 (stereo not given) | inactive |  | 4.12% | 
3 | CCN(C)C(=O)Oc1cccc([C@H](C)N(C)C)c1 | inactive | inactive |  | 
4 | CC(C)NC[C@@H](O)COc1ccc(CC(N)=O)cc1 | inactive |  | -29.4% | 
5 | CCCNCC(O)COc1ccccc1C(=O)CCc1ccccc1 (stereo not given) | inactive | 20 µM (active) and 35.5 µM (active) |  | 
6 | Nc1cc(-c2ccncc2)c[nH]c1=O | inactive | inactive |  | 
7 | O=C1N=C(O)CN1/N=C/c1ccc(-c2ccc([N+](=O)[O-])cc2)o1 | inactive | inactive |  | 
8 | Cn1cc[nH]c1=S | inactive | inactive |  | 
9 | NC(=O)N1c2ccccc2CC(=O)c2ccccc21 | inactive | inactive |  | 
10 | C[N+]1(C)CCC(OC(=O)C(O)(c2ccccc2)C2CCCC2)C1 (stereo not given) | inactive | inactive |  | 
11 | NC[C@H](O)c1ccc(O)c(O)c1 | inactive |  | 4.91% and -20.6% | 
12 | Cc1ccc2c(n1)Oc1ccc(C(C)C(=O)OCC(=O)N(C)C)cc1C2 (stereo not given) | inactive | inactive |  | 
13 | Oc1ccc(C2CNCCc3c2cc(O)c(O)c3Cl)cc1 (stereo not given) | inactive | inactive |  | 
14 | CN(C)c1cc(NC(=O)CNC(C)(C)C)c(O)c2c1C[C@@H]1C[C@H]3[C@H](N(C)C)C(=O)C(C(N)=O)=C(O)[C@@]3(O)C(=O)C1=C2O | inactive |  | -25.4% | 
15 | CCN1CCN(C(=O)N[C@@H](C(=O)N[C@@H]2C(=O)N3C(C(=O)O)=C(CSc4nnnn4C)CS[C@H]23)c2ccc(O)cc2)C(=O)C1=O | inactive | inactive |  | 
16 | c1cnc2cc3c(cc2n1)C1CNCC3C1 | inactive |  | -6.05% and -6% | 
17 | N=C(N)c1ccc(OCCCCCOc2ccc(C(=N)N)cc2)cc1 | inactive | 15.8 µM (active) |  | 
18 | NCCCC(N)CC(=O)NCC1NC(=O)C(CO)NC(=O)C(N)CNC(=O)C(C2CCN=C(N)N2)NC(=O)C(=CNC(N)=O)NC1=O (stereo not drawn) (H-[Dap]S[Dap](ξβ3hOrn)[ΔAla(3-NHCONH2)][X1]; lactam 1-C; configuration not given here) |  |  | 3.17% [at 0.702 µM] | inactive [at 0.702 µM]
19 | COc1cc2c(cc1OC)[C@@H]1CC(=O)[C@@H](CC(C)C)CN1CC2 | inactive | inactive |  | 
20 | COC(=O)CCc1ccc(OCC(O)CNC(C)C)cc1 (stereo not given) | inactive |  | -35% | 

Row | SMILES | Potency [1] | Potency [2] | activity change, negative = inhibition [2] | outcome [1]
21 | CC(C)Oc1ccc2c(=O)c(-c3ccccc3)coc2c1 | inactive | inactive |  | 
22 | CNCC[C@@H](Oc1ccccc1C)c1ccccc1 | inactive |  | -15.9% | 
23 | O=c1[nH]cc(F)c(=O)[nH]1 | inactive | 11.2 µM (active) and 14.1 µM (active) |  | 
24 | OC(Cn1cncn1)(Cn1cncn1)c1ccc(F)cc1F | inactive |  | -13.6% and -9.57% | 
25 | CN(N=O)C(=O)N[C@@H]1[C@@H](O)[C@H](O)[C@@H](CO)O[C@@H]1O | inactive |  | -3.87% and -2.3% | 
26 | Nc1ccc(O)c(C(=O)O)c1 | inactive |  | 2.37% | 
27 | COc1ccccc1OCC(O)CN1CCN(CC(=O)Nc2c(C)cccc2C)CC1 (stereo not given) | inactive |  | 4.5% and -8.51% | 
28 | Nc1nc(F)nc2c1ncn2[C@@H]1O[C@H](CO)[C@@H](O)[C@@H]1O | inactive |  | 3.89% and -17.8% | 
29 | O=C(NCCN1CCOCC1)c1ccc(Cl)cc1 | inactive | inactive |  | 
30 | CC[N+](C)(C)c1cccc(O)c1 | inactive | inactive |  | 
31 | NS(=O)(=O)c1cc2c(cc1Cl)NC=NS2(=O)=O | inactive | inactive |  | 
32 | CCC(C)(C)C(=O)O[C@H]1C[C@@H](C)C=C2C=C[C@H](C)[C@H](CC[C@@H]3C[C@@H](O)CC(=O)O3)[C@H]21 | inactive | inactive |  | 
33 | CC(=O)CCCCn1c(=O)c2c(ncn2C)n(C)c1=O | inactive | inactive |  | 
34 | CCOC(=O)[C@H](CCc1ccccc1)N[C@@H](C)C(=O)N1Cc2ccccc2C[C@H]1C(=O)O | inactive |  | 3.61% | 
35 | COc1ccccc1OCCNCC(O)COc1cccc2[nH]c3ccccc3c12 (stereo not given) | inactive | 22.4 µM (active) |  | 
36 | Cc1nc2n(c(=O)c1CCN1CCC(c3noc4cc(F)ccc34)CC1)CCCC2 | inactive | inactive |  | 
37 | Nc1[nH]c(=O)ncc1F | inactive |  | -21.9% and -13.2% | 
38 | CC1=C(C(=O)O)N2C(=O)[C@@H](NC(=O)[C@H](N)c3ccccc3)[C@H]2SC1 | inactive |  | -1.93% | 
39 | Cc1ccccc1C(=O)Nc1ccc(C(=O)N2CCCC(O)c3cc(Cl)ccc32)c(C)c1 (stereo not given) | inactive |  | -8.91% | 
40 | CC(C)[N+](C)(CCOC(=O)C1c2ccccc2Oc2ccccc21)C(C)C | inactive |  | 2.34% | 

From PubChem BioAssay (NCATS)
